Data on 14 compounds can be found in PubChem BioAssay.

Active and inactive are the calls of the source. Unless noted, how the calls were made is not given here.

Test [1] deals with Wnt5a (protein binding on small-molecule microarray). Kind of test: Wnt5a binders on small-molecule microarray, primary screen, biophysical, 635/667 nm fluorescence (AID 1142).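 Further: fluorescence read at 667 nm with signal to noise per printed feature.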 The settings on record: 635 nm fluorescence, higher = more signal.
Test [2] in a line: cell viability in Huh7 cells, primary screen, cytotoxicity control for HCV replication inhibitor project, CellTiter-Glo luminescence, basal, 48 h (AID 1143).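 Further: Huh7 hepatoma cells carrying a hepatitis C replication reporter with no stimulus; test concentration not given here.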 To be noted: Huh7 HCV replicon, higher = more signal, called active from +8 up or from −8 down. On the technique in general: ATP-based viability assays read luminescence as a measure of living cells.
Test [3] can be described thus: P. aeruginosa biofilm formation inhibitors, primary screen, PAO1 strain, BacTiter-Glo luminescence, LB-PBS (AID 1144). The settings on record: 12 h, higher = more signal.
The nature of test [4]: CREB reporter modulators without forskolin, primary screen, cell-based, PC12, CRE-LacZ reporter, unstimulated (AID 1145). The settings on record: no forskolin, luminescence, 4.5 h, higher = more signal, called active from +8 up or from −8 down.
Test [5] can be described thus: CREB reporter modulators under forskolin, primary screen, cell-based, PC12, CRE-LacZ reporter, forskolin-stimulated (AID 1146).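 Further: PC12 cells with 6xCRE LacZ reporter stimulated by forskolin 10 µM; beta-galactosidase reporter signal reflecting CREB driven transcription.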 The settings on record: luminescence, 4.5 h, higher = more signal, called active from +8 up or from −8 down.
In test [6] the target is Streptavidin (Streptomyces avidinii) (UniProt P22629). Kind of test: streptavidin binders on small-molecule microarray, primary screen, artefact control for SMM compound annotation, biophysical, 635/667 nm fluorescence (AID 1147).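 Further: signal reflects streptavidin binding to arrayed compounds as a control protein.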 The settings on record: streptavidin binding, higher = more signal.
A short description of test [7]: small-molecule binders of probe aInhba, primary screen, biochemical, small-molecule microarray, 635/667 nm fluorescence (AID 1148).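 Further: score merges 667nm spot fluorescence with signal-to-noise for antibody binding to printed compounds.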 The settings on record: higher = more signal.
The target in test [8] is Torsin-1A (Homo sapiens) (UniProt O14656). Kind of test: torsin A binders from cell lysate, primary screen, small-molecule microarray, wild-type, 635/667 nm (AID 1149). To be noted: COS7 hTOR1A-WT lysate, 635 nm fluorescence, higher = more signal.
Test [9] shares this target. Kind of test: small-molecule binders of mutant TOR1A in lysate, primary screen, cell lysate, small-molecule microarray, COS7 lysate, 635/667 nm fluorescence (AID 1150).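 Further: score pools 667 nm emission and signal to noise measuring lysate protein binding.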 To be noted: COS7 hTOR1A mutant lysate, 635 nm fluorescence, higher = more signal.
The subject of test [10] is Sonic hedgehog protein (Shh). Kind of test: small-molecule binders of Shh protein, primary screen, biochemical, small-molecule microarray, 635/667 nm fluorescence (AID 1151).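 Further: Shh protein binding to compounds spotted on small-molecule microarray slides; score combines spot fluorescence intensity with signal-to-noise across triplicate slides.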 To be noted: small-molecule microarray binding, 635 nm fluorescence; higher = more signal.

Sequence of Streptavidin (Streptomyces avidinii) (P22629 whole entry, looked up): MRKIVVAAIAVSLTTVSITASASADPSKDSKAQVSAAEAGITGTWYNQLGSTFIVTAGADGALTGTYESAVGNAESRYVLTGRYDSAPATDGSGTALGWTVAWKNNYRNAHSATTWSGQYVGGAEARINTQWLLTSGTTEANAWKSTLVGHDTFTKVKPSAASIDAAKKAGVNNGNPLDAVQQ
Sequence of Torsin-1A (Homo sapiens) (O14656 whole entry, looked up): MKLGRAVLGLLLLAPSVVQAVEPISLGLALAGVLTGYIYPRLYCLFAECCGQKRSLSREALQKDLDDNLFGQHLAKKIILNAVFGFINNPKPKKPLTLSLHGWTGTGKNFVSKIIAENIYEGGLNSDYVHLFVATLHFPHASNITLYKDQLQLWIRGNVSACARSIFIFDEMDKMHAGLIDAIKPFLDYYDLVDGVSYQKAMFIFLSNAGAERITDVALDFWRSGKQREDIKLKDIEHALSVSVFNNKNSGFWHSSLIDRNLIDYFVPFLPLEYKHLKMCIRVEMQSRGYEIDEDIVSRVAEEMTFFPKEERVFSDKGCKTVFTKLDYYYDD

For `C=C(/C(=C/C[C@@H](OC(=O)c1ccncc1)c1ccccc1OCCO)c1cnc2ccccc2c1)C(C)C`, the composite z-score in [1] was 0.816; in test [6] it was 1.67; in test [7], 0.421; in the test with Torsin-1A (Homo sapiens) [8], 0.799; with Torsin-1A (Homo sapiens) [9], -0.0593; in test [10], 2.22. For the same compound, the z-score in test [2] was -8.34 (active); in test [3] it was 0.556 (inactive); in [4] it was 15.6 (active); in test [5], -0.0321 (inactive).
As for `COCCOC(=O)N1C(=O)[C@@]2(c3cc(C#Cc4ccc(OC)cc4)ccc31)[C@H](C(N)=O)[C@H]1C(=O)O[C@H](c3ccccc3)[C@H](c3ccccc3)N1[C@@H]2c1ccc(OCCO)cc1`, the composite z-score in test [1] came to 0.608; in test [6], 0.741; in test [7], 0.267; with Torsin-1A (Homo sapiens) [8] it was 0.534; with Torsin-1A (Homo sapiens) [9], 0.424; in test [10], 1.66. The z-score is -4.52 (inactive) in test [2], -0.637 (inactive) in test [3], -0.598 (inactive) in test [4] and -0.164 (inactive) in [5].
In the case of `CC(C)=CCCC(C)=CC(O)C1C=CC2C(=O)N(c3ccccc3)C(=O)C2N1Nc1ccc([N+](=O)[O-])cc1` (stereo not given), the composite z-score worked out at 0.0504 in test [1]; 2.06 in test [6]; 0.077 in test [7]; 0.383 in the test with Torsin-1A (Homo sapiens) [8]; 1.12 with Torsin-1A (Homo sapiens) [9]; 0.821 in test [10]. Besides, the z-score in [2] is -1.72 (inactive); in test [3], -0.322 (inactive); in test [4], 0.323 (inactive); in test [5] it was -0.0578 (inactive).
`COc1cc(C(O)C2C=CC3C(=O)N(C)C(=O)C3N2NC(=O)OC(C)(C)C)cc(OC)c1OC` (stereo not given): the composite z-score in test [1] is 0.653; in [6], 0.671; in [7] it was 0.798; with Torsin-1A (Homo sapiens) [8], -0.146; in the test with Torsin-1A (Homo sapiens) [9], 0.727; in test [10], -0.32. Also, the z-score in test [2] is 0.778 (inactive); in test [3], 0.66 (inactive); in test [4] it was -0.326 (inactive); in test [5], 1.25 (inactive).
Regarding `CO[C@H]1O[C@H](CO)[C@@H](OC(=O)c2ccc(Br)cc2)[C@@H]2OC(=O)[C@H](Cc3cccc(Br)c3)C/C=C/C[C@@H](Cc3cccc(Br)c3)C(=O)O[C@@H]12`, the composite z-score in [1] was 0.422; in [6], 0.578; in test [7], -0.0695; with Torsin-1A (Homo sapiens) [8] it was -0.103; with Torsin-1A (Homo sapiens) [9] it was 0.442; in test [10], 0.707. In addition, the z-score in [2] is -1.62 (inactive); in test [3] it was -0.0682 (inactive); in [4], 0.212 (inactive); in [5] it was 0.122 (inactive).
Turning to `C=C(/C(=C/C[C@@H](OC(C)=O)c1ccccc1OCCO)c1cnc2ccccc2c1)C(C)C`, the composite z-score in test [1] is 0.515; in [6] it was -0.02; in test [7], 0.167; with Torsin-1A (Homo sapiens) [8], 0.72; with Torsin-1A (Homo sapiens) [9], 0.0714; in test [10] it was 1.81. Also, the z-score is -1.35 (inactive) in test [2], 0.362 (inactive) in test [3], 10.8 (active) in [4] and 0.982 (inactive) in test [5].
Consider `COCCOC(=O)N1C(=O)[C@@]2(c3cc(C#CCNC(N)=O)ccc31)[C@H](C(=O)N1CCCCCCC1)[C@H]1C(=O)O[C@H](c3ccccc3)[C@H](c3ccccc3)N1[C@@H]2c1ccc(OCCO)cc1`, for which the composite z-score in test [1] is 0.0855; in [6], 0.32; in test [7], 0.232; with Torsin-1A (Homo sapiens) [8] it was 0.0121; with Torsin-1A (Homo sapiens) [9], 0.145; in [10], 0.438. Also, the z-score in [2] was -0.897 (inactive); in test [3], -1.52 (inactive); in test [4], 0.22 (inactive); in test [5], -0.311 (inactive).
For the compound `C[C@@]1([C@@H](NC(=O)c2cccs2)c2ccc(-c3ccccc3)cc2)C[C@H]1C1CCCCC1`, the composite z-score in test [1] is -0.465; in [6] it was -0.649; in test [7], -0.157; with Torsin-1A (Homo sapiens) [8], -1.24; with Torsin-1A (Homo sapiens) [9], -0.787; in test [10], -1.46. In addition, the z-score is -4.41 (inactive) in [2], 0.141 (inactive) in test [3], 0.201 (inactive) in test [4] and -0.169 (inactive) in [5].
As for `CCOC(=O)C1=CCC(c2cccc(Cl)c2)O1` (stereo not given), the composite z-score in test [1] is -0.0719; in test [6] it was -0.164; in test [7] it was 0.0541; in the test with Torsin-1A (Homo sapiens) [8] it was 0.368; with Torsin-1A (Homo sapiens) [9], 0.263; in [10] it was -0.549. For the same compound, the z-score is -4.6 (inactive) in [2], -1.23 (inactive) in [3], -0.471 (inactive) in [4] and 0.0691 (inactive) in test [5].
`COCCOC(=O)N1C(=O)[C@@]2(c3ccccc31)[C@H](c1ccccc1OCCO)N1[C@H](c3ccccc3)[C@H](c3ccccc3)OC(=O)[C@H]1[C@@H]2C(=O)N1CCc2cc(OC)c(OC)cc2C1`: the composite z-score in [1] worked out at 0.212; in test [6], 0.02; in test [7], 0.255; with Torsin-1A (Homo sapiens) [8], 0.517; with Torsin-1A (Homo sapiens) [9] it was 0.546; in [10] it was 1.24. The z-score in test [2] was -3.53 (inactive); in test [3], -1.04 (inactive); in test [4] it was 0.0736 (inactive); in test [5] it was 2.88 (inactive).
On to `C=C(C(=O)CC[C@H](OC(=O)c1cccnc1)c1ccc(OCCO)cc1)C(C)C`, for which the composite z-score in [1] is 0.287; in [6], 0.548; in [7] it was -0.0857; in the test with Torsin-1A (Homo sapiens) [8], 1.12; with Torsin-1A (Homo sapiens) [9], 0.541; in test [10] it was 1.47. Besides, the z-score in [2] is -2.33 (inactive); in test [3], 0.143 (inactive); in test [4], 17.9 (active); in test [5] it was 2.79 (inactive).
In the case of `COCCOC(=O)N1C(=O)[C@@]2(c3cc(C#CCCO)ccc31)[C@H](C(=O)N1CCc3cc(OC)c(OC)cc3C1)[C@H]1C(=O)O[C@H](c3ccccc3)[C@H](c3ccccc3)N1[C@@H]2c1ccc(OCCO)cc1`, the composite z-score stood at 0.667 in test [1]; 0.675 in test [6]; 0.077 in [7]; 0.284 in the test with Torsin-1A (Homo sapiens) [8]; 0.89 with Torsin-1A (Homo sapiens) [9]; 2.13 in test [10]. Moreover, the z-score in [2] is -2.99 (inactive); in test [3], -1.11 (inactive); in test [4] it was 0.362 (inactive); in test [5], -1.27 (inactive).
Turning to `O=C1OCCC=C[C@H]2OC34C=CCN(Cn5nnc6ccccc65)C(=O)[C@H]3N(CCCCCO)C(=O)[C@@H]4C12` (stereo not given in full), the composite z-score in [1] is -0.355; in [6] it was -0.686; in test [7], -0.0762; with Torsin-1A (Homo sapiens) [8], 0.97; with Torsin-1A (Homo sapiens) [9], 1.15; in [10] it was 0.0364. Besides, the z-score in test [2] is 0.399 (inactive); in test [3] it was -1.04 (inactive); in test [4], 0.0564 (inactive); in test [5] it was 0.804 (inactive).
Turning to `C[N+](C)(C)CCCC[C@@H]1NC(=O)[C@@H]2C[C@H](C(=O)O)[C@H](c3cccc(OCCO)c3)N2C1=O`, the composite z-score in test [1] was -0.0257; in [6], -1.01; in test [7], -0.179; with Torsin-1A (Homo sapiens) [8], 0.405; with Torsin-1A (Homo sapiens) [9], 0.171; in [10], 0.976. Moreover, the z-score is -0.63 (inactive) in test [2], -0.773 (inactive) in [3], -0.671 (inactive) in test [4] and -0.471 (inactive) in [5].
